The results in this text go back to PubChem BioAssay (NCATS).

Structures are written as SMILES. Results filed as inconclusive are left out. Calls of active or inactive are those of the source. Calls follow the shape of the dose curve; as a rule, active = well fitted cell-killing curve with a large enough effect; inconclusive = small, poorly fitted or top-dose-only effect, or effect the other way; inactive = flat fitted curve, though single readings scatter.
% is scaled to controls: 0 for no effect and ±100 for the full control effect.

A short description of this assay: qHTS for Inhibitors of ATXN expression: Validation of Cytotoxic Assay (AID 588349). To be noted: cytotoxicity counter-screen for ATXN expression inhibitors, cell viability; series mostly up to 57.1 µM; activity change, negative = cytotoxicity: at the top concentration. The text has this: Spinocerebellar ataxia type 2 (SCA2) is a multisystem neurodegenerative disease caused by a dominantly-acting mutation leading to expansion of a polyQ domain in the ataxin-2 protein (ATXN2). SCA2 patients develop progressive ataxia and later lose function in other neuronal systems. Prominent parkinsonian signs develop in some patients. Similar to many neurodegenerative disorders, no symptomatic or disease-modifying treatments are known.
The primary objective of project is to identify compounds inhibiting ATXN2 expression and to test them for efficacy in SCA2 mouse models. To this end, in a collaboration between Dr. Daniel Scoles and scientists at NCGC, a cell-based assay adapted to high-throughput screening has been developed to screen the NIH Molecular Libraries Small Molecule Repository (MLSMR). Confirmed qHTS active compounds will be tested for toxicity against the human neuron-like SH-SY5Y cell line. This line is the parental cell type used to generate the transgenic line used in the primary assay, and so should provide an isogenic control to test the inherent toxicity of qHTS actives.
NIH Chemical Genomics Center [NCGC]
NIH Molecular Libraries Probe Centers Network [MLPCN]
Assay Submitter (PI): Stefan Pulst and Daniel Scoles, University of Utah
HEK293 cultured cells will be dosed with titrated compounds and incubated for 72 hr at 37 degrees C. Toxicity will be assessed using the CellTiter Glo kit (Promega), which uses intracellular ATP concentration as a viability marker.
On the technique in general: qHTS replaces the single test concentration by a dilution series.
`CCOC(=O)C12CC1/C(=N/O)c1ccccc1O2` (stereo not given): the “activity change, negative = cytotoxicity” value was -3.69% (inactive).

For the compound `O=C(O)C1=CCCNC1`, the “activity change, negative = cytotoxicity” value is -14% (inactive).

As to `COC1(C2=NCCN2)COc2ccccc2O1` (stereo not given), the “activity change, negative = cytotoxicity” value is -11.9% (inactive).

Regarding `O=c1[nH]ccc2c(O)cccc12`, the “activity change, negative = cytotoxicity” value is -6.86% (inactive).

Turning to `CNc1cc(NS(=O)(=O)c2ccc(N)cc2)nc(NC)n1`, the “activity change, negative = cytotoxicity” value was -2.1% (inactive).

`Cc1nc(N=Nc2ccc(S(=O)(=O)O)cc2S(=O)(=O)O)c(COP(=O)(O)O)c(C=O)c1O`: the “activity change, negative = cytotoxicity” value is -3.07% (inactive).

Turning to `CCCn1c(=O)c2[nH]c(C3CCCC3)nc2n(CCC)c1=O`, the “activity change, negative = cytotoxicity” value was -8.82% (inactive).

On to `C=C1C[C@@]23CC[C@H]4[C@@](C)(CCC[C@@]4(C)C(=O)OC4OC(CO)C(O)C(O)C4O)[C@@H]2CC[C@]1(OC1OC(CO)C(O)C(O)C1OC1OC(CO)C(O)C(O)C1O)C3` (stereo not given in full), for which the “activity change, negative = cytotoxicity” value was -9.22% (inactive).

`N[C@@H](Cc1c[nH]c2ccccc12)C(=O)O`: the “activity change, negative = cytotoxicity” value was -10% (inactive).

Consider `CCCCOc1cc(CC2CNC(=O)N2)ccc1OC` (stereo not given), for which the “activity change, negative = cytotoxicity” value is -7.19% (inactive).

Consider `O=C(O)c1cc2cc(F)ccc2[nH]1`, for which the “activity change, negative = cytotoxicity” value was -3.65% (inactive).

For `CNC(=O)c1cc2c(cn1)[nH]c1ccccc12`, the “activity change, negative = cytotoxicity” value was -11.8% (inactive).

`O=C(O)Cc1ccc(O)c(O)c1`: the “activity change, negative = cytotoxicity” value was -28.7% (inactive).

Turning to `O=C(O)/C=C/c1cnc[nH]1`, the “activity change, negative = cytotoxicity” value was -6% (inactive).

For `COc1ccc2c(c1)CCC1C2CC[C@@]2(C)C1CC[C@@H]2NCCCCCCN1C(=O)C=CC1=O` (stereo not given in full), the “activity change, negative = cytotoxicity” value was -11.7% (inactive).

As to `NOCC(=O)O`, the “activity change, negative = cytotoxicity” value is 3.7% (inactive).

As to `Cc1cccc(C(=O)NCN2CCN(c3ccccc3C#N)CC2)c1`, the “activity change, negative = cytotoxicity” value is -16.2% (inactive).

For `C[C@@H](NCCc1ccc(O)cc1)[C@@H](O)c1ccc(O)cc1`, the “activity change, negative = cytotoxicity” value was -17.3% (inactive).

In the case of `CC#CCOC(=O)c1c(C)nc2sc3c(c2c1N)CCC(O)C3` (stereo not given), the “activity change, negative = cytotoxicity” value is -8.49% (inactive).

Regarding `O=C(O)C1CCNCC1`, the “activity change, negative = cytotoxicity” value was -9.05% (inactive).

Turning to `NCC(O)(CS(=O)(=O)O)c1ccc(Cl)cc1` (stereo not given), the “activity change, negative = cytotoxicity” value is 0.894% (inactive).

For the compound `CCCN(CCc1ccccc1)C1CCc2c(O)cccc2C1` (stereo not given), the “activity change, negative = cytotoxicity” value was -28.6% (inactive).

Take `CCCCCCN(CCCCCC)C(=O)Cc1c(-c2ccc(F)cc2)[nH]c2ccccc12`: the “activity change, negative = cytotoxicity” value is -0.454% (inactive).

With `N=C(N)c1ccc(OCCCCCOc2ccc(C(=N)N)cc2)cc1` (tested in a mixture with another compound), the “activity change, negative = cytotoxicity” value is -15.4% (inactive).

For `CCN1C(=O)C=CC1=O`, the “activity change, negative = cytotoxicity” value was -16.1% (inactive).

Regarding `NCC(O)c1ccc(O)c(O)c1` (stereo not given), the “activity change, negative = cytotoxicity” value was -10.5% (inactive).

Regarding `CCCCS(=N)(=O)CC[C@H](N)C(=O)O` (stereo not given in full), the “activity change, negative = cytotoxicity” value was -6.38% (inactive).

Take `Cc1nc2c(OCc3ccccc3)cccn2c1CC#N`: the “activity change, negative = cytotoxicity” value was -0.826% (inactive).

Consider `COc1ccccc1N1CCN(CCCCNC(=O)c2ccc3ccccc3c2)CC1`, for which the “activity change, negative = cytotoxicity” value is -13.6% (inactive).

Turning to `C=CCNc1ncnc2ccc(Br)cc12`, the “activity change, negative = cytotoxicity” value was -0.295% (inactive).

As to `Nc1nc2[nH]c(=O)cnc2c(=O)[nH]1`, the “activity change, negative = cytotoxicity” value is -7.23% (inactive).

`OCC1NCC(O)C(O)C1O` (stereo not given): the “activity change, negative = cytotoxicity” value is -8.43% (inactive).

As for `O=C1NC(=O)c2cc(Nc3ccccc3)c(Nc3ccccc3)cc21`, the “activity change, negative = cytotoxicity” value is -20.9% (inactive).

As to `CSC(=N)N`, the “activity change, negative = cytotoxicity” value is -20.2% (inactive).

`CCCCCCCCCCCCCCC[C@H](O)[C@H](N)CO`: the “activity change, negative = cytotoxicity” value is -9.61% (inactive).

Turning to `COCc1nc2c([nH]1)c(=O)n(C)c(=O)n2CC(C)C`, the “activity change, negative = cytotoxicity” value is -8.36% (inactive).

As for `CCCc1c(OCCCOc2ccc(OCC(=O)O)cc2)ccc(C(C)=O)c1O`, the “activity change, negative = cytotoxicity” value was -1.4% (inactive).

As to `COc1cc(C(O)C(=O)O)ccc1O` (stereo not given), the “activity change, negative = cytotoxicity” value is -13.4% (inactive).

Turning to `O=C(O)c1cccnc1C(=O)O`, the “activity change, negative = cytotoxicity” value is -6.07% (inactive).

Turning to `O=C1C2C=CC=CC2=NC(=S)N1CCN1CCC(=C(c2ccc(F)cc2)c2ccc(F)cc2)CC1` (stereo not given), the “activity change, negative = cytotoxicity” value was -9.29% (inactive).
